The values that follow come from PubChem BioAssay AID504339 (National Center for Advancing Translational Sciences (NCATS), 2011).

The campaign covered roughly 390,000 compounds. About 17,000 (4.4%) were called active. About 8% were inconclusive and are not listed. What follows is part of a selection rich in actives, with near analogues and random picks from the rest. Values without a mark were called inactive. Calls come from the whole dose curve; as a rule, active = well fitted inhibition curve with a large enough effect; inconclusive = small, poorly fitted or top-dose-only effect; inactive = no such curve, though single readings can be large or run the other way.
% is set by controls: 0 for no effect and ±100 for the full control effect; potency is the fitted concentration of half-maximal effect.

Chain of Lysine-specific demethylase 4A (Homo sapiens) (O75164 whole entry, looked up, the tested form may be a part): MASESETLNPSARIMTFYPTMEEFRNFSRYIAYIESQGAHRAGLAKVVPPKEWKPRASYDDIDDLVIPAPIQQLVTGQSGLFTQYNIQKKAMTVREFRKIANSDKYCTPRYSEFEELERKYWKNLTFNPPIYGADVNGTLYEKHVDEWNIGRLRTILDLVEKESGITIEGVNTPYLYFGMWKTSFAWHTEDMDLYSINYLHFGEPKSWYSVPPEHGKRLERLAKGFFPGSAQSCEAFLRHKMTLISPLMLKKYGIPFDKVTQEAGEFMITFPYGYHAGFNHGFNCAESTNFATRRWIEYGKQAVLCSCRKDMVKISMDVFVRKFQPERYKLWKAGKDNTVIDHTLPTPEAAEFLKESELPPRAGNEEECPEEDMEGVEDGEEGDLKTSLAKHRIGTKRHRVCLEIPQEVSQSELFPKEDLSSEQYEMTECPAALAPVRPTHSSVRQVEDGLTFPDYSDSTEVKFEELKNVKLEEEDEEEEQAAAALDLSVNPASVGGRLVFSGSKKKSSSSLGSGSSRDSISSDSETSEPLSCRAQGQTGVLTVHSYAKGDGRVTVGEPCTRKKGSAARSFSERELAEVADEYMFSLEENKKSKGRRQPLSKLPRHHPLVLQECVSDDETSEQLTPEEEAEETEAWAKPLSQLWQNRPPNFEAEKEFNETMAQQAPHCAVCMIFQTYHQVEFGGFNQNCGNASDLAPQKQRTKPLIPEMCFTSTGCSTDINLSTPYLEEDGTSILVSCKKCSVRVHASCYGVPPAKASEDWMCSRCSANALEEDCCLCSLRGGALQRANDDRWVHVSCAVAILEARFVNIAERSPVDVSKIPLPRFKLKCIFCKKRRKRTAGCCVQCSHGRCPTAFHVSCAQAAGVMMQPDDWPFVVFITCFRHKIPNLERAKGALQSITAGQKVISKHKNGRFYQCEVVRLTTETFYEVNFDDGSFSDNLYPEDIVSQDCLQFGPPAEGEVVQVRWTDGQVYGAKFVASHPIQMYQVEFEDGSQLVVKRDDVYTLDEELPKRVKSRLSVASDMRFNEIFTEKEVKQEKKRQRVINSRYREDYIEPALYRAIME

This assay has as its target Lysine-specific demethylase 4A (Homo sapiens) (UniProt O75164). The assay is described as follows: qHTS Assay for Inhibitors of JMJD2A-Tudor Domain. Note: nearly all actives have a fitted effect of over 50% in size. The settings on record: AlphaScreen JMJD2A-Tudor / H3K4me3 peptide binding; series mostly up to 114 µM; activity change, negative = inhibition: at the top concentration.
As to `CCC(C)c1ccc2oc(-c3ccc(NC(=O)c4cc5ccccc5o4)cc3)nc2c1` (stereo not drawn), the “activity change, negative = inhibition” value was -14.5%. For the molecule `CC(Cc1cccs1)N(Cc1ccc(Cl)cc1)C(=O)c1ccncc1` (stereo not drawn), the “activity change, negative = inhibition” value was -4.03%. As to `CC1CCCN(S(=O)(=O)c2ccc3[nH]c(=O)cc(C(=O)NCCc4ccc(Cl)cc4)c3c2)C1` (stereo not drawn), the “activity change, negative = inhibition” value is -6.12%. Turning to `CCN(CC)c1ccc(NC(=O)Cn2nc3c(cc2=O)CCCC3)c(C)c1`, the “activity change, negative = inhibition” value is -23.9%. Consider `CSc1nc(Nc2ccc(F)cc2)cc(-c2ccccc2)n1`, for which the “activity change, negative = inhibition” value was 43.4%. For `CCOC(=O)CNC(=O)c1cc2c(=O)n3cccc(C)c3nc2s1`, the “activity change, negative = inhibition” value is 6.48%. Regarding `CC(=O)c1cccc(NC(=O)C2COc3ccccc3O2)c1` (stereo not drawn), the “activity change, negative = inhibition” value was -2.33%. `CCCCNc1ccc(-c2nc(-c3ccncc3)no2)cc1[N+](=O)[O-]`: the “activity change, negative = inhibition” value is -17.5%. With `O=C(Nc1nnc(S(=O)(=O)N2CCCc3ccccc32)s1)c1cccc(F)c1`, the Potency is 50.1 µM (active). In the case of `COc1cccc(N2CCN(S(=O)(=O)c3cc(Br)cc4c3N(C(=O)C3CC3)CC4)CC2)c1`, the “activity change, negative = inhibition” value is -18.4%. In the case of `CC(=O)Nn1cc2c(=O)n(C)c(=O)n(C)c2c1`, the “activity change, negative = inhibition” value was -11.3%.

For `COc1ccccc1OCc1nnc(SCC(N)=O)n1-c1ccccc1`, the “activity change, negative = inhibition” value was -10.9%. The same measure, in the same setting: the value for `Cc1ccc(N(C)C(=O)C2CCN(S(=O)(=O)c3ccc4c(c3)CCCN4C(=O)C3CCC3)CC2)cc1` was -11.6%. Take `N#Cc1nc(COc2ccc(-c3ccccc3)cc2)oc1NCc1cccnc1`: the Potency was 44.7 µM (active). Take `COc1ccc(C(=O)N2CCC(c3nc4ccccc4o3)CC2)cc1`: the “activity change, negative = inhibition” value is -8.61%.

`CN1CCN(CCCNC(=O)c2ccc(/C=C3\Oc4ccccc4N(Cc4ccc(Cl)cc4)C3=O)cc2)CC1`: the “activity change, negative = inhibition” value was -1.17%. Regarding `O=C(Cn1nc(Cc2cccnc2)c2ccccc2c1=O)N1CCN(c2ccccc2F)CC1`, the “activity change, negative = inhibition” value was -17.9%. Turning to `CCN(CC)S(=O)(=O)c1cccc(-c2n[nH]c(=S)n2/N=C/c2ccc(C(=O)OC)cc2)c1`, the Potency was 10 µM (active). As for `O=[N+]([O-])c1ccc(N(CCO)Cc2ccccc2)c([N+](=O)[O-])c1`, the “activity change, negative = inhibition” value was -35.1%. On the same count and under the same terms, for `Cc1ccc(OCCSc2nc(C)c(Cc3ccccc3)c(=O)[nH]2)cc1` the value was -6.6%; for `CCOc1nc(NCCN2CCOCC2)nc(Nc2ccc(C)cc2)n1`, -20.1%. For `CCOC(=O)Cc1ccc(NC(=O)Nc2c[nH]c(=O)[nH]c2=O)cc1`, the “activity change, negative = inhibition” value is -8.28%.

Regarding `Cc1cccc(-n2c(C)cc(/C=N/NC(N)=S)c2C)c1`, the Potency is 56.2 µM (active).

On to `CCN(CCCNC(=O)c1cc2c(=O)n(CC)c3ccccc3c2s1)Cc1ccccc1`, for which the “activity change, negative = inhibition” value is -17.2%.

For the molecule `COC(=O)C1(C)NC(c2ccc(F)cc2)C2C(=O)N(c3ccccc3)C(=O)C21` (stereo not drawn), the “activity change, negative = inhibition” value is 1.31%. In the case of `COc1ccc(OC)c(-n2c(-c3ccn[nH]3)n[nH]c2=S)c1`, the Potency was 50.1 µM (active). Take `Cc1ccc2c(c1)C(c1ccccc1)N(C(=O)c1ccc(F)cc1)CC(=O)N2` (stereo not drawn): the “activity change, negative = inhibition” value is -0.699%.

In the case of `CCS(=O)(=O)N1Cc2ccccc2CC1C(=O)Nc1ccc(OC)cc1OC` (stereo not drawn), the “activity change, negative = inhibition” value is -9.15%. Take `COc1cccc(NC(=O)CN2C(=O)c3ccccc3Sc3ncccc32)c1`: the “activity change, negative = inhibition” value is -27.8%. As to `O=C(CC(c1cccs1)N1Cc2ccccc2C1=O)Nc1ccc(F)cc1F` (stereo not drawn), the “activity change, negative = inhibition” value was -31.7%.

As for `O=C(Nc1ccc(Oc2ccccc2)cc1)C1CCN(S(=O)(=O)c2ccc(Cl)cc2)CC1`, the “activity change, negative = inhibition” value is 2.08%. For the molecule `COc1ccc(-c2nc3c4ccccc4n(CC(=O)Nc4ccc(C(C)=O)cc4)c(=O)n3n2)cc1`, the Potency was 8.91 µM (active). As to `CCC(=O)N1CCc2cc(S(=O)(=O)NC(C(=O)NCCc3ccc(C)cc3)C(C)C)ccc21` (stereo not drawn), the “activity change, negative = inhibition” value is -18.3%. For `COc1ccc(C(=O)NCCCN2CCOCC2)cc1Br`, the “activity change, negative = inhibition” value is -4.92%. Turning to `COCCNC(=O)CSc1c(C)cnc2c1c(=O)n(C)c(=O)n2C`, the “activity change, negative = inhibition” value was -4.22%. On the same count and under the same terms, for `O=C(NCCN1CCOCC1)Nc1cccc(Cl)c1` the value was 4.56%.

Consider `Cc1ccc(C)c(S(=O)(=O)N2CC(=O)Nc3ccccc32)c1`, for which the Potency was 79.4 µM (active). As for `CN=C1S/C(=C\c2c(OC)cc(OC)cc2OC)C(=O)N1C`, the “activity change, negative = inhibition” value was -4.79%.

On to `CC(C)c1ccc(Cc2nnc(NCCCO)[nH]c2=O)cc1`, for which the “activity change, negative = inhibition” value is -11.2%. As to `C=CCNC(=S)N/N=C/c1ccc(C)s1`, the “activity change, negative = inhibition” value was -23.5%. Still for that read-out and setting: for `O=C(NCc1ccccc1)C(=O)NCC(c1ccco1)S(=O)(=O)c1ccc(Cl)cc1` (stereo not drawn) the value was -3.57%. As for `COc1ccc(NCc2nnc(SCc3ccccc3)n2-c2ccc(OC)cc2)cc1`, the Potency was 50.1 µM (active). As for `Cn1c(SCC(=O)C(C)(C)C)nnc1-c1ccccn1`, the “activity change, negative = inhibition” value was 1.05%.

For `Cc1ccc(C)c(OCC(=O)Nc2sc3c(c2C#N)CCCC3)c1C`, the “activity change, negative = inhibition” value is -3.46%. Consider `S=c1[nH]nc(-c2ccco2)n1/N=C/c1ccc(Br)s1`, for which the Potency was 28.2 µM (active). For the molecule `Cc1ccc2[nH]cc(CCCN3C(=O)c4ccccc4C3=O)c2c1`, the Potency is 22.4 µM (active). As to `CCCn1c2ccccc2c2cnn(CC(=O)NCC3CCN(Cc4ccc(C)cc4)CC3)c(=O)c21`, the “activity change, negative = inhibition” value is -28.4%. Consider `Cc1cccc(OCC(=O)N(Cc2ccc(C(C)C)cc2)Cc2ccco2)c1C`, for which the “activity change, negative = inhibition” value is 14.5%.
